Shn3 3UTR inh: reduction of Shn3 3'UTR firefly luciferase signal, primary screen, Schnurri-3 inhibitor project, cell-based, Clone20 osteoblasts, set 2 | Clone20 osteoblast Shn3 3'UTR firefly luciferase, 24 h | inhibition, % at 12.5 µM | actives 0.52% (n = 360,000) | AID 588674, 2011;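 active = mean inhibition of at least 75% with every replicate also reaching 75%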;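 also: 0% = median of neutral control wells and 100% = pilot-screen positive control compound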
TROY signal inh: inhibitors of TROY-driven NF-kB signaling, primary screen, Q293 LMP1-TROYcd cells, NF-kB luciferase, uHTS; Q293 LMP1-TROYcd NF-kB luciferase reporter, 4 h; actives 0.98% (n = 360,000); AID 1347056, 2019; inhibition, % at 10 µM;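 active = compounds whose plate-normalised and pattern-corrected inhibition of the luciferase reporter signal at the single screening dose is 50% or more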
LMP1 NFkB inh: EBV LMP1-driven NF-kappaB luciferase reporter inhibitors, primary screen, cell-based, luminescence, single point; inhibition, % at 12.5 µM; LMP1-induced NF-kappaB luciferase reporter cells; actives 0.69% (n = 350,000); in the data active = inhibition above about 41%;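 also: 0% = neutral control wells and 100% = reference inhibitor control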
TWEAK Fn14 block: inhibitors of TWEAK-Fn14 signaling, primary screen, luciferase reporter cells, uHTS | TWEAK-stimulated Fn14 reporter cells, luciferase luminescence, 8 h | actives 2% (n = 360,000) | AID 1159606, 2016 | inhibition, % at 10 µM; in the data active = inhibition above about 50%
TRPM1 prom inh: inhibitors of MITF-dependent TRPM1 promoter reporter, primary screen, cell-based, SK-MEL-5, single point, luciferase | actives 0.83% (n = 330,000) | inhibition, % at 12.5 µM | AID 488899, 2010 | SK-MEL-5 TRPM1 promoter luciferase, 24 h;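 active = mean inhibition across replicates of 60% or more, whatever share of single replicates reaches that level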
Peg3 promoter: Peg3 promoter-driven luciferase inhibitors, primary screen, cell-based, HeLa, luciferase luminescence. HeLa PEG-Prom luciferase reporter, overnight. inhibition, % at 20 µM. actives 1.7% (n = 360,000);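 active = inhibition of at least 50% at 20 µM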
* = called active by the depositor. This is a sample that favours compounds with a hit; in the whole collection about 4.1% have one here.

Nc1nc(N)c2cc(S(=O)(=O)c3cccc(C(F)(F)F)c3)ccc2n1 was read as Shn3 3UTR inh 85.3*, TROY signal inh 22.2, LMP1 NFkB inh 1.7, TWEAK Fn14 block 18.4 and Peg3 promoter 22.4.
Screening CCc1nnc(NC(=O)CC(C)c2ccccc2)s1 (stereo unspecified) returned Shn3 3UTR inh -47.7, TROY signal inh -26.2, LMP1 NFkB inh -5.1, TWEAK Fn14 block 20.4, TRPM1 prom inh -0.5 and Peg3 promoter -15.1.
Screening CC(=O)Nc1ccc(S(=O)(=O)NCC(=O)NCCCc2ccccc2)cc1 returned Shn3 3UTR inh 18.2, TROY signal inh -8.4, LMP1 NFkB inh -0.4, TWEAK Fn14 block 51.0*, TRPM1 prom inh 12.1 and Peg3 promoter 5.0.
For Cc1cc(C)n2nc(C(=O)OCC(=O)NCc3ccccc3)nc2n1 the results were Shn3 3UTR inh -23.1, TROY signal inh 4.8, LMP1 NFkB inh 18.3, TWEAK Fn14 block 4.5, TRPM1 prom inh -8.1 and Peg3 promoter 8.9.
`CS(=O)(=O)c1ccc2nc(NC(=O)c3ccc(NS(=O)(=O)c4ccc(F)c(F)c4)cc3)sc2c1` gave Shn3 3UTR inh 6.5, TROY signal inh 11.2, LMP1 NFkB inh -1.4, TWEAK Fn14 block 7.0, TRPM1 prom inh -3.8 and Peg3 promoter -13.3.
Screening COc1cc(-c2cc(NC=O)c3ncc(-c4ccccc4)n3c2)cc(OC)c1OC returned Shn3 3UTR inh -3.7, TROY signal inh 2.5, TWEAK Fn14 block 24.8 and Peg3 promoter 51.0*.
CCOC(=O)OC(C)OC(=O)[C@@H]1N2C(=O)[C@@H](NC(=O)[C@H](N)c3ccccc3)[C@H]2SC1(C)C (stereo partly specified) was read as Shn3 3UTR inh 9.4, TROY signal inh -8.0, LMP1 NFkB inh 56.5*, TWEAK Fn14 block -9.2, TRPM1 prom inh -0.4 and Peg3 promoter 7.7.
For Cc1nnc(NC(=O)c2nc(S(=O)(=O)Cc3ccccc3C)ncc2Cl)s1 the results were Shn3 3UTR inh 96.4*, TROY signal inh 28.1, LMP1 NFkB inh 81.1*, TWEAK Fn14 block 102.3*, TRPM1 prom inh 79.6* and Peg3 promoter 105.7*.
`CC(C)NC1CCC(Nc2ccnc3cc(Cl)ccc23)CC1` (stereo unspecified) gave Shn3 3UTR inh 75.0, TROY signal inh -22.8, LMP1 NFkB inh 8.0, TWEAK Fn14 block 5.3, TRPM1 prom inh 25.3 and Peg3 promoter 11.7.
Screening O=S(=O)(c1ccccc1)c1ncc(C(F)(F)F)cc1O returned Shn3 3UTR inh 0.6, TROY signal inh -1.0, LMP1 NFkB inh -30.8, TWEAK Fn14 block 1.0, TRPM1 prom inh -5.8 and Peg3 promoter 15.8.
For Cc1cc(C)cc(CC2CC(=O)N(c3cc(C)ccc3C)C2=O)c1 (stereo unspecified) the results were Shn3 3UTR inh 16.8, TROY signal inh -6.9, LMP1 NFkB inh 1.9, TWEAK Fn14 block 0.7, TRPM1 prom inh 4.2 and Peg3 promoter 4.0.
Cc1cc(C(=O)NNC(=O)c2ccc(F)cc2)c(C)s1 was read as Shn3 3UTR inh 12.0, TROY signal inh -57.2, LMP1 NFkB inh -2.1, TWEAK Fn14 block -13.6, TRPM1 prom inh 0.9 and Peg3 promoter -109.6.
Screening O=C(NCc1nc2ccccc2[nH]1)C1=C[C@@H](c2csc3ccccc23)C[C@@H](OCc2ccc(CO)cc2)O1 returned Shn3 3UTR inh -4.0, TROY signal inh 38.3, LMP1 NFkB inh 0.6, TWEAK Fn14 block 56.6*, TRPM1 prom inh 5.8 and Peg3 promoter 35.3.
Cc1ccc(NC(=O)COC(=O)C2=COCCO2)c([N+](=O)[O-])c1 was read as Shn3 3UTR inh -8.5, TROY signal inh 16.3, LMP1 NFkB inh 4.3, TWEAK Fn14 block 5.5, TRPM1 prom inh 5.5 and Peg3 promoter 17.3.
For Cc1cc(/C=C\c2ccc3cc(N(C)C)ccc3[n+]2C)c(C)n1-c1ccccc1 the results were Shn3 3UTR inh 95.0*, TROY signal inh 0.5, LMP1 NFkB inh 52.2*, TWEAK Fn14 block 44.5, TRPM1 prom inh 100.8* and Peg3 promoter 64.0*.
For COc1ccc(Nc2nc(-c3cccc([N+](=O)[O-])c3)nc3ccccc23)cc1 the results were Shn3 3UTR inh -6.4, TROY signal inh 24.7, LMP1 NFkB inh -5.0, TWEAK Fn14 block 79.6*, TRPM1 prom inh -2.4 and Peg3 promoter 43.2.
For CCOC(=O)C1C2C=CC(CC2)N1c1ccccc1 (stereo unspecified) the results were Shn3 3UTR inh -21.7, TROY signal inh -13.8, LMP1 NFkB inh 6.1, TWEAK Fn14 block 4.7, TRPM1 prom inh 9.7 and Peg3 promoter -21.1.
For CC(OC(=O)CC1CCCC1)C(=O)Nc1ccc(Cl)cn1 (stereo unspecified) the results were Shn3 3UTR inh 2.8, TROY signal inh 5.2, LMP1 NFkB inh 2.2, TWEAK Fn14 block -0.9, TRPM1 prom inh -8.0 and Peg3 promoter -0.3.
`CCCCN(C(=O)C(C)Oc1ccc(Cl)cc1)c1c(N)n(CCCC)c(=O)[nH]c1=O` (stereo unspecified) gave Shn3 3UTR inh -3.6, TROY signal inh 7.9, LMP1 NFkB inh 4.6, TWEAK Fn14 block 6.8, TRPM1 prom inh 3.1 and Peg3 promoter 8.6.
For C#CCn1c(S(=O)(=O)Cc2ccc(F)cc2)nc(-c2ccccc2)c1-c1ccccc1 the results were Shn3 3UTR inh 21.3, TROY signal inh 11.9, LMP1 NFkB inh 42.6*, TWEAK Fn14 block -31.1, TRPM1 prom inh -16.8 and Peg3 promoter 11.0.
`Cc1cc(C)cc(NC(=O)CCc2c(C)nn(-c3ccc(N4CCCCC4)nn3)c2C)c1` gave Shn3 3UTR inh -93.4, TROY signal inh -46.1, LMP1 NFkB inh -34.3, TWEAK Fn14 block -18.1, TRPM1 prom inh -76.4 and Peg3 promoter -179.9.
`COC(=O)c1ccccc1NC(=O)c1noc2c1CCCC2` gave Shn3 3UTR inh -17.7, TROY signal inh -36.0, LMP1 NFkB inh -8.0, TWEAK Fn14 block -38.7, TRPM1 prom inh 1.1 and Peg3 promoter -46.0.
Screening CCS(=O)(=O)c1c([N+](=O)[O-])ncn1C returned Shn3 3UTR inh -15.4, TROY signal inh 7.1, LMP1 NFkB inh -4.1, TWEAK Fn14 block 18.2, TRPM1 prom inh 8.5 and Peg3 promoter 59.6*.
For COc1ccccc1NC(=O)C1=C(C)NC(SCC(=O)c2ccccc2)=C(C#N)C1c1ccco1 (stereo unspecified) the results were Shn3 3UTR inh 13.0, TROY signal inh 32.7, LMP1 NFkB inh -0.7, TWEAK Fn14 block 55.9*, TRPM1 prom inh 6.1 and Peg3 promoter 25.7.
Screening COc1cc(/C=N/NC(=O)c2ccc(CN3c4cccc5cccc(c45)S3(=O)=O)cc2)cc(OC)c1O returned Shn3 3UTR inh 13.2, TROY signal inh 35.3, LMP1 NFkB inh 8.3, TWEAK Fn14 block 17.3, TRPM1 prom inh 7.3 and Peg3 promoter 56.8*.
Nc1cccc2c1C(=O)N(C(=O)/C=C/c1cccc(Br)c1)C2=O was read as Shn3 3UTR inh -4.2, TROY signal inh -15.6, LMP1 NFkB inh -11.4, TWEAK Fn14 block 53.5*, TRPM1 prom inh 27.5 and Peg3 promoter 54.1*.

Screening results deposited in PubChem BioAssay by several laboratories.
